Mito fusion act – mitochondrial division inhibition or fusion activation; S. cerevisiae fusion-defective mutant growth rescue, CellTiterGlo 48 h; Potency, µM (titrated, usually from 46.1 µM), usual class: activators; 0.23% of 320,000 active; AID 485298; also: nearly all actives have a fitted effect of over 45% in size
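Luminescent cell viability in 1536-well qHTS format served as the measure of rescued growth in ts fusion-mutant S. cerevisiae cultured on non-fermentable YPEG for 48 hours at 37C.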
aSyn rescue – rescues yeast growth from alpha-synuclein toxicity; Yeast expressing alpha-synuclein, growth rescue, BacTiter-Glo, 24 h; AID 652106; Potency, µM (series often up to 46.1 µM), usual class: activators; 0.14% of 370,000 active; also: nearly all actives have a fitted effect of over 65% in size
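Screening used galactose-induced yeast with toxic alpha-synuclein levels, exposed to compound for 24 hr at 30 deg C. Cell growth, read with BacTiter-Glo luminescence, gave the measured signal.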
FUS suppressor – FUS proteinopathy suppression in yeast. Potency, µM (series often up to 76.6 µM), actives largely listed as activators. 0.24% of 390,000 active. AID 1347120. S. cerevisiae FUS-expressing, growth rescue, OD600, 24 h; also: nearly all actives have a fitted effect of over 55% in size
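Toxicity suppression screen in FUS-yeast. Cells induced with 2% galactose, starting OD 0.005, treated 24hr at 30C with compounds at multiple final concentrations; growth by OD600.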
Abeta yeast res – compounds reversing amyloid beta toxicity in yeast; yeast expressing A-beta42, growth rescue, OD600, 48 h; response scale: 0% DMSO, 100% iron-clioquinol control; Potency, µM (titrated, usually from 46.1 µM), actives largely listed as activators; 0.063% of 410,000 active; also: nearly all actives have a fitted effect of over 55% in size
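Yeast A-beta toxicity model in growth medium with pinned compounds, 48 h at 30 C; growth read as absorbance at 600 nm. Normalized to FeCl3/clioquinol equimolar mix (positive) and DMSO (negative).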
TDP43 rescue – rescues yeast growth from TDP-43 toxicity. TDP-43 expressing yeast growth rescue, BacTiter-Glo, 24 h. Potency, µM (series often up to 46.1 µM), most hits filed as activators. 1.8% of 410,000 active. AID 652104; also: nearly all actives have a fitted effect of over 50% in size
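Luminescence from BacTiter-Glo reports growth of TDP-43-expressing yeast after 24 hr at 30 deg C with compound. Cells were raffinose-pregrown to mid-log, then seeded in galactose medium at OD600=0.02.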
Hits are given with their value; 0 = inactive; ? = inconclusive; - = not tested or not shown; [ ] = remark or other dose. Most compounds without a hit are left out; they make up all but 2.2% or so of the library. Calls follow the shape of the dose curve; as a rule, active = well fitted curve in the direction sought with a large enough effect; inconclusive = small, poorly fitted or top-dose-only effect, or another doubt; inactive = no such curve, though single readings can be large; an effect the other way counts as inactive or inconclusive.

SMILES	Mito fusion act	aSyn rescue	FUS suppressor	Abeta yeast res	TDP43 rescue
CC(C)(C)OC(=O)N1CCC(c2c(C(=O)NCc3ccco3)cnn2-c2ccccc2Cl)CC1	-	-	?	0	0
CCOC(=O)[C@@]12CCCC3=C1N(CCC3)C(=O)[C@H]2CC(=O)NCCc1ccccc1OC	-	-	0	-	-
COc1ccc(-c2nc3cc(C)c(Br)c(C)n3c2CC2CCCCC2)cc1OC	-	0	0	0	22µM
O=C(Nc1ccccc1N1CCCC1)c1ccc2c(c1)OCO2	0	0	0	0	?
Cc1ccc(CN=c2c([N+](=O)[O-])nn(-c3ccc(Cl)cc3)n2O)cc1	0	0	0	?	11µM
O=C(CCCl)Nc1nc2c(s1)CCc1ccccc1-2	0	0	0	0	22µM
CC(=O)N1N=C(c2ccc(Cl)cc2)CC1c1ccc([N+](=O)[O-])cc1 (stereo not given)	0	0	0	0	0
O=C(CCc1c[nH]c2ccccc12)OCc1cccc([N+](=O)[O-])c1	0	0	0	11µM	?
CCN(CC)S(=O)(=O)c1ccc(N2CCOCC2)c(NC(=O)COc2ccccc2C)c1	0	0[1.84 µM]	0	0	0
Cc1cc(C)nc(/N=c2/ssnc2Cl)c1	0	0	-	0	2.8µM
CSc1ccccc1NC(=O)COc1ccc(Cl)cc1C	0	0	-	0	16µM
Cc1cccc(NS(=O)(=O)c2ccc3c(c2)CC(C)N3C(=O)C2CCC2)c1C (stereo not given)	-	-	?	0	20µM
CCOc1ccccc1N(CC)C(=O)c1cc2c(=O)n(CC)c3ccccc3c2s1	-	-	32µM	0	0
CSc1nc2ccccc2n1Cc1cccc(F)c1	0	0	0	0	17.8µM
COc1ccc(-n2c(/C=C(\C)O)nc(=O)c3c(C)cc(C)nc32)cc1	20µM	0	0	0	0
COCCCn1c(=N)c(S(=O)(=O)c2ccccc2)cc2c(=O)n3cccc(C)c3nc21	-	0	0	0	0
CCC(=O)N1CCc2cc(Br)cc(S(=O)(=O)N3CCCC(C(=O)Nc4ccc(C(C)C)cc4)C3)c21 (stereo not given)	-	-	8.9µM	0	0
CCOc1cc(-c2c(C#N)c(N)nc3c2CCc2ccccc2-3)ccc1O	0	0	0	0	0
O=C1C=C(c2cc(F)ccc2F)C[C@@H](c2ccc(Cl)cc2)C1	?	0	0	0	20µM
CCCNC(=O)c1cc2c(c(-c3cccc(-c4ccccc4F)c3)n1)[C@@H](CCO)N(C(=O)CC1CC1)C2	-	0	?	0	14µM
CCn1c(SCC(=O)Nc2nc(-c3ccc(C)cc3)cs2)nnc1-c1ccccc1O	?	0	0	0	20µM
COc1ccc(C(=O)N2CCN(c3cccc(Cl)c3)CC2)cc1	0	0	-	0	?
CCCCCCCCOc1ccc(C(=O)O)cc1	13µM	0	0	0	0
CCn1cc(C(=O)N[C@H](C(=O)NCCCn2ccnc2)C(C)C)c(=O)c2cc3c(cc21)OCO3	0	0	0	0	0
Cc1c(C(=O)c2ccc3c(c2)OCO3)ccc2c1OCO2	-	0	-	0	18µM
SMILES	Mito fusion act	aSyn rescue	FUS suppressor	Abeta yeast res	TDP43 rescue
CC(C)CS(=O)(=O)c1oc(-c2ccc(F)cc2)nc1S(=O)(=O)c1ccccc1	-	-	0	0	20µM
COC[C@@H]1CCCN1c1cccc2c1S(=O)(=O)N1CC[C@H](C1)O2	-	-	0	-	-
CCCCNC(=O)C1(C)CCCCN1Cc1ccccc1-c1ccccc1 (stereo not given)	-	0	0	0	0
O=C(CSc1nccn1-c1cccc(Cl)c1)Nc1ccc2c(c1)OCO2	-	-	0	0	17.8µM
CCOc1ccccc1NC(C)C(=O)Nc1cc(C(F)(F)F)ccc1N1CCOCC1 (stereo not given)	?	0	-	0	13µM
CC(Sc1nnc(-c2ccco2)n1N)C(=O)NCc1ccc2c(c1)OCO2 (stereo not given)	0	0	0	0	0
CCCC(c1nnnn1C1CCCC1)N1CCN(c2ccccc2F)CC1 (stereo not given)	8.9µM	0	0	0	0
Cc1nc(NCc2ccco2)c2c3c(sc2n1)CCC3	0	0	?	0	?
COc1ccc2sc(-c3ccc(SC)cc3)c(-c3ccc(O)cc3)c2c1	-	0	0	0	0
COc1ccc(C2CC(c3ccc(Cl)cc3)=NN2C(C)=O)cc1 (stereo not given)	0	?	0	0	13µM
CCCc1ccc(-c2ccc(/C=C/C(=O)O)cc2)nc1	?	0	-	0	0
Cc1scc(C(=O)N2CCN(c3ccc(Cl)cc3)CC2)c1C	0	0	0	0	14.1µM
CCOc1ccc(C(=O)Nc2cccc(C)n2)cc1	0	0	0	0	0
COc1ccc(-c2nn(Cc3ccccc3)cc2C(=O)N2CCN(c3ncccn3)CC2)cc1OC	0	0	0	0	0
Cc1ccc(CCN=c2c([N+](=O)[O-])nn(-c3ccccc3)n2O)cc1	0	0	0	0	11µM
O=C(Cn1nc(-c2ccco2)ccc1=O)Nc1cc(Cl)ccc1Cl	0	0	0	0	12.6µM
CCc1ccc(C(=O)CCC(=O)Nc2cccc(S(=O)(=O)N3CCCCC3)c2)cc1	0	0	?	0	0
CC(C)(C)c1ccc2c(c1)OC(C(=O)N/N=C\c1ccc(-c3cccc(C(=O)O)c3)o1)CO2 (stereo not given)	0	0	?	0	0
CC(=O)NCCNc1nc2cc(-c3ccccc3CO)sc2c(=O)n1C	-	?	0	0	35µM
O=C1CSc2ccc(C(=O)N3CCCC(C(=O)N4CCCCC4)C3)cc2N1 (stereo not given)	-	-	0	-	-
CC(C)CN(CCCNC(=O)c1cn(C)c2ccc(S(=O)(=O)N(C)C3CCCCC3)cc2c1=O)CC(C)C	-	-	0	0	0
Cc1ccc(-n2nnnc2C(Cl)c2nnnn2-c2ccc(C)cc2)cc1	0	0	0	0	3.5µM
CCOc1ccc(NC(=O)CN(C)Cc2cc(=O)n3c(-c4ccccc4)csc3n2)cc1OCC	0	0	18µM	0	0
COc1ccc(/C=C/c2nc3ccccc3n2Cc2ccccc2OC)cc1	?	0	0	0	?
COc1cccc(-n2nnnc2SCC(=O)Nc2ccccc2OC)c1	0	0	0	0	0
O=[N+]([O-])c1ccc(Oc2ccc(F)cc2)c2ccncc12	0	0	0	0	?
O=C(COc1ccc2c3c(c(=O)oc2c1)CCC3)N1CCN(c2ccc(F)cc2)CC1	?	0	0	0	32µM
COc1nc(NC23CC4CC(CC(C4)C2)C3)nc(OC)n1	0	0	0	0	14.1µM
COCCN=c1scc(-c2cc(OC)ccc2OC)n1/N=C/c1c[nH]c2ccccc12	0	?	0	0	22µM
